Activity calls are given as the source filed them.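 Rule for the calls: active = cell killing, with a fitted half-maximal concentration at or below twice the top valid dose tested; inconclusive = flat curve with moderate signal loss, or a poor fit; inactive = effect in the rising direction, plus the rest.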

This experiment is described as follows: HEK293T cytotoxicity, dose response, cytotoxicity control, cell-based, ATP luminescence, dry powder, set 11 (AID 743335). The note with it: HEK293T viability, ATP luminescence (CellTiter-Glo), 72 h; series mostly up to 15 µM; activity change, negative = cytotoxicity: at the top concentration.
As for `Cc1cnc(NC(=O)c2cc(S(=O)(=O)N(C)C)ccc2N2CCCC2)s1`, the “activity change, negative = cytotoxicity” value is -25.8% (inactive).
Under `COc1ccc2nc(NC(=O)c3cc(S(=O)(=O)N(C)C)ccc3N3CCCC3)sc2c1` stands -15.4% (inactive); under `Cc1ccc(NC(=O)c2cc(S(=O)(=O)N(C)C)ccc2N2CCCC2)cc1`, -8.27% (inactive).

The record behind these values is PubChem BioAssay AID743335 (Broad Institute, 2014).
